Reference: the supplement of paper PMC11732987, “Enantioselective OTUD7B fragment discovery through chemoproteomics screening and high-throughput optimisation” (Communications Chemistry, 2025)

Experiments:
Assay in all cases: log2 ratio of Biotin-Ahx-Ub-VS probe labelling (fragment/DMSO); higher = less target engagement (more negative = stronger competition), active = hit call of the paper (q ≤ 0.05, log2 ratio ≤ -1)
Conditions in all cases: compound concentration: 200 uM; treatment time: 3 h
[1] = biological target: T1, USP19 (UniProt O94966)
T1 sequence (whole entry): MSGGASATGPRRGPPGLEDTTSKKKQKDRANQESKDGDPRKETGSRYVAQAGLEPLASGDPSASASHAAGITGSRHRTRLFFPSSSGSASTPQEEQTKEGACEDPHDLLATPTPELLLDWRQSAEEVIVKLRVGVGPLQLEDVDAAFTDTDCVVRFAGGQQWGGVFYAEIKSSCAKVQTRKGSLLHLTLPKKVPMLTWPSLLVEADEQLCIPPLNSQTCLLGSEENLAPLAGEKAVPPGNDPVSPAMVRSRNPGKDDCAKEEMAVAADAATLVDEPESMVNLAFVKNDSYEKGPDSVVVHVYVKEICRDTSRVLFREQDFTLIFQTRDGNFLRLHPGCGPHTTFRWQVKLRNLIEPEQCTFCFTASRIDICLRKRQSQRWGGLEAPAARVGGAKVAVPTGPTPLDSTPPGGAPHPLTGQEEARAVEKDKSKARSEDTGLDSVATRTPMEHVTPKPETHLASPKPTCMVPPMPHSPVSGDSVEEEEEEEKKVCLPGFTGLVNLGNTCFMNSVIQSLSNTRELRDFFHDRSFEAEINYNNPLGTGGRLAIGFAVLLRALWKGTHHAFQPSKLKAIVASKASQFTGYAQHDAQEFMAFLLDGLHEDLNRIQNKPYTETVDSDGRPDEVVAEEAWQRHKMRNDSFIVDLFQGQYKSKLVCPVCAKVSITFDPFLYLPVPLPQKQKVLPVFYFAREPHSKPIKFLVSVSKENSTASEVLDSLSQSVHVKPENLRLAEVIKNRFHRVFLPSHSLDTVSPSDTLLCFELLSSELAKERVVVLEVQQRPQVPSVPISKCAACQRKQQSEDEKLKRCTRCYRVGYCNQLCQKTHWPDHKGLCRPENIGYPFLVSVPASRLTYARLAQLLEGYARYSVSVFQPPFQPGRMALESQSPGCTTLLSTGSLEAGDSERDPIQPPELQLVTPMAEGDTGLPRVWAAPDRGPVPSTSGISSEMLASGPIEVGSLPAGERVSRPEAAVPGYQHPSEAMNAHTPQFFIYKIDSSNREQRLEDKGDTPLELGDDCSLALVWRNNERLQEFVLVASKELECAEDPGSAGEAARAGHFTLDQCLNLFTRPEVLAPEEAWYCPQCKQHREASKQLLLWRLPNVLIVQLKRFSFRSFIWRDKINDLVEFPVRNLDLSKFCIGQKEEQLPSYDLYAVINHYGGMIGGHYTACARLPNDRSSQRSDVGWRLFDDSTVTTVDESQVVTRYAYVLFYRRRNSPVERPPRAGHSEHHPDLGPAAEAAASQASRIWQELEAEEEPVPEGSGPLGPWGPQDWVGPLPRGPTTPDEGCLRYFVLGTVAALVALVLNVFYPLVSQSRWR
Method in brief: (§1)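 Labelled DUBs from HEK293T lysate were NeutrAvidin-enriched, digested with LysC and trypsin, and run by diaPASEF LC-MS/MS. Before that, each 495 µg sample in Tris/CHAPS/IGEPAL buffer with protease inhibitors was treated in triplicate with fragment at 200 µM or vehicle for 3 h, then with Biotin-Ahx-Ub-VS at 0.5 µM final for 1 h. Values are average log2 ratios of fragment over vehicle by unpaired t-test, based on global-median-normalised Spectronaut label-free quantities from proteins with ≥2 unique peptides.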

[2] = biological target: T2, USP22 (UniProt Q9UPT9)
T2 sequence (whole entry): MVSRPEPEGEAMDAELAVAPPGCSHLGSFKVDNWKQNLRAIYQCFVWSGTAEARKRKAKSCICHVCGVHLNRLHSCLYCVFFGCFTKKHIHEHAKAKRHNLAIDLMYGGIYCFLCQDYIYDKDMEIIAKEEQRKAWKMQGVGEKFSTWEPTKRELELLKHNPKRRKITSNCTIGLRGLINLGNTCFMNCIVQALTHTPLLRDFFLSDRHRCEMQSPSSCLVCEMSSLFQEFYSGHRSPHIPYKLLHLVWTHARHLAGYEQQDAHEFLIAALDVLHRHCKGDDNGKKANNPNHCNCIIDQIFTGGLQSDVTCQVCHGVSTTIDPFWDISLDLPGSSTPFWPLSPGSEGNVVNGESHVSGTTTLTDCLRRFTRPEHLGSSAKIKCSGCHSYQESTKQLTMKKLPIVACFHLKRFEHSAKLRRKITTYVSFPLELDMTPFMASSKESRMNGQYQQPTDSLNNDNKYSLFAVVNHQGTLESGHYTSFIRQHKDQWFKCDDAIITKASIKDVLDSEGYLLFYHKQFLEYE
Method in brief: as §1

[3] = biological target: USP24 (UniProt Q9UPU5)
Method in brief: as §1

[4] = biological target: T3, USP25 (UniProt Q9UHP3)
T3 sequence (whole entry): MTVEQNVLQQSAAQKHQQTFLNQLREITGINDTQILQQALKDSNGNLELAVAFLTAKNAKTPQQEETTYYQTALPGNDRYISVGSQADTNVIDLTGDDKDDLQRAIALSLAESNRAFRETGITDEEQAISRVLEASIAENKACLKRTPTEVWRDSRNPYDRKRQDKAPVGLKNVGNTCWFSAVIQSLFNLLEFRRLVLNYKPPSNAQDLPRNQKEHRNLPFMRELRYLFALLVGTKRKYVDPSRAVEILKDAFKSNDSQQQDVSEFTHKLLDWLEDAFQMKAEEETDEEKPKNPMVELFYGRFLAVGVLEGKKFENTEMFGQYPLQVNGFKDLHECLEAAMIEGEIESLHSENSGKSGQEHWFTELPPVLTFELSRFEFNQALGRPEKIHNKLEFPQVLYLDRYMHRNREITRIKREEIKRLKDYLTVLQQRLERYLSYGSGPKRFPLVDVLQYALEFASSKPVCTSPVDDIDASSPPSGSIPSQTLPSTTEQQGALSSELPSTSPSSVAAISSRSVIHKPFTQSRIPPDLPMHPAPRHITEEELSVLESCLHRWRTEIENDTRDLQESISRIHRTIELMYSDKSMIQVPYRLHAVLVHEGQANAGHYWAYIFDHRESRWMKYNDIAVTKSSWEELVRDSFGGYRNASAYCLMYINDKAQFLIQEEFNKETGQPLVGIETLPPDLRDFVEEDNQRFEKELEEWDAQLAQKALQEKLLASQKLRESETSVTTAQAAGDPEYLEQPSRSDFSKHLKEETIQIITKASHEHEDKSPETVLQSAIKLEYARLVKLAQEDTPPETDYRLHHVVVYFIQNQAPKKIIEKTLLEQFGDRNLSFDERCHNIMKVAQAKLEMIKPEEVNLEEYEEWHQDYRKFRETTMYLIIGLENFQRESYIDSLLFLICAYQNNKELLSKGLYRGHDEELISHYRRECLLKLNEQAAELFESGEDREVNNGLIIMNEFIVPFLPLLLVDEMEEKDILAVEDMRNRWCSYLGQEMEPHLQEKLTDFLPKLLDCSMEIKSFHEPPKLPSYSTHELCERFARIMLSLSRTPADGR
Method in brief: as §1

[5] = biological target: T4, USP28 (UniProt Q96RU2)
T4 sequence (whole entry): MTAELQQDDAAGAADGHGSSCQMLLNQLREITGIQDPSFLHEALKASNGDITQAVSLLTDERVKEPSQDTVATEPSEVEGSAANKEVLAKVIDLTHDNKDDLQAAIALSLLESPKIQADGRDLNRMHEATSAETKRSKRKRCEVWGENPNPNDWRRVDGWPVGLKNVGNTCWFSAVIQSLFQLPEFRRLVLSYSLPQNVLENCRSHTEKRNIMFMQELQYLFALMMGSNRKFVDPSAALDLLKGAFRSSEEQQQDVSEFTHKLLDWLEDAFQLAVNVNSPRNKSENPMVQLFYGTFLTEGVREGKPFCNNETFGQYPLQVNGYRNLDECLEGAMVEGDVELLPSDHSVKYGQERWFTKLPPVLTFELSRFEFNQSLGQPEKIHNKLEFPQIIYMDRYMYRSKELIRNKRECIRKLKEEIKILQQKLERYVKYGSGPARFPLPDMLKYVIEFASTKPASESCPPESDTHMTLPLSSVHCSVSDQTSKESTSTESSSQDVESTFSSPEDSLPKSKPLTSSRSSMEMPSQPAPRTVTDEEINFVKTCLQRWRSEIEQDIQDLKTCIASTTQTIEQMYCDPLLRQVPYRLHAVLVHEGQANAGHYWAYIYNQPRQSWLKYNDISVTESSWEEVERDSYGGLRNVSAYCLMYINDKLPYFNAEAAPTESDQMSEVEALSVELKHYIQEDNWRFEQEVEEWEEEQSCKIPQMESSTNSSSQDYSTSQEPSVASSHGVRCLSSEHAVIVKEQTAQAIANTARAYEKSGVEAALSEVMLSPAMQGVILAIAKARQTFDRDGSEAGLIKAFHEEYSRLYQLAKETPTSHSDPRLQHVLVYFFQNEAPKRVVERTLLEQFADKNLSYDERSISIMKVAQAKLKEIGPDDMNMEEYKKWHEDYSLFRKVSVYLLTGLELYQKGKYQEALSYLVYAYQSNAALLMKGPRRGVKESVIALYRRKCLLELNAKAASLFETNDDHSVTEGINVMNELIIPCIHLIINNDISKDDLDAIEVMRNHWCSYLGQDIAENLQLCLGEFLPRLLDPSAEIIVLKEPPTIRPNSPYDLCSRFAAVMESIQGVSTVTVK
Method in brief: as §1

Measured: log2 ratio of Biotin-Ahx-Ub-VS probe labelling

USP24, sequence (Q9UPU5 whole entry): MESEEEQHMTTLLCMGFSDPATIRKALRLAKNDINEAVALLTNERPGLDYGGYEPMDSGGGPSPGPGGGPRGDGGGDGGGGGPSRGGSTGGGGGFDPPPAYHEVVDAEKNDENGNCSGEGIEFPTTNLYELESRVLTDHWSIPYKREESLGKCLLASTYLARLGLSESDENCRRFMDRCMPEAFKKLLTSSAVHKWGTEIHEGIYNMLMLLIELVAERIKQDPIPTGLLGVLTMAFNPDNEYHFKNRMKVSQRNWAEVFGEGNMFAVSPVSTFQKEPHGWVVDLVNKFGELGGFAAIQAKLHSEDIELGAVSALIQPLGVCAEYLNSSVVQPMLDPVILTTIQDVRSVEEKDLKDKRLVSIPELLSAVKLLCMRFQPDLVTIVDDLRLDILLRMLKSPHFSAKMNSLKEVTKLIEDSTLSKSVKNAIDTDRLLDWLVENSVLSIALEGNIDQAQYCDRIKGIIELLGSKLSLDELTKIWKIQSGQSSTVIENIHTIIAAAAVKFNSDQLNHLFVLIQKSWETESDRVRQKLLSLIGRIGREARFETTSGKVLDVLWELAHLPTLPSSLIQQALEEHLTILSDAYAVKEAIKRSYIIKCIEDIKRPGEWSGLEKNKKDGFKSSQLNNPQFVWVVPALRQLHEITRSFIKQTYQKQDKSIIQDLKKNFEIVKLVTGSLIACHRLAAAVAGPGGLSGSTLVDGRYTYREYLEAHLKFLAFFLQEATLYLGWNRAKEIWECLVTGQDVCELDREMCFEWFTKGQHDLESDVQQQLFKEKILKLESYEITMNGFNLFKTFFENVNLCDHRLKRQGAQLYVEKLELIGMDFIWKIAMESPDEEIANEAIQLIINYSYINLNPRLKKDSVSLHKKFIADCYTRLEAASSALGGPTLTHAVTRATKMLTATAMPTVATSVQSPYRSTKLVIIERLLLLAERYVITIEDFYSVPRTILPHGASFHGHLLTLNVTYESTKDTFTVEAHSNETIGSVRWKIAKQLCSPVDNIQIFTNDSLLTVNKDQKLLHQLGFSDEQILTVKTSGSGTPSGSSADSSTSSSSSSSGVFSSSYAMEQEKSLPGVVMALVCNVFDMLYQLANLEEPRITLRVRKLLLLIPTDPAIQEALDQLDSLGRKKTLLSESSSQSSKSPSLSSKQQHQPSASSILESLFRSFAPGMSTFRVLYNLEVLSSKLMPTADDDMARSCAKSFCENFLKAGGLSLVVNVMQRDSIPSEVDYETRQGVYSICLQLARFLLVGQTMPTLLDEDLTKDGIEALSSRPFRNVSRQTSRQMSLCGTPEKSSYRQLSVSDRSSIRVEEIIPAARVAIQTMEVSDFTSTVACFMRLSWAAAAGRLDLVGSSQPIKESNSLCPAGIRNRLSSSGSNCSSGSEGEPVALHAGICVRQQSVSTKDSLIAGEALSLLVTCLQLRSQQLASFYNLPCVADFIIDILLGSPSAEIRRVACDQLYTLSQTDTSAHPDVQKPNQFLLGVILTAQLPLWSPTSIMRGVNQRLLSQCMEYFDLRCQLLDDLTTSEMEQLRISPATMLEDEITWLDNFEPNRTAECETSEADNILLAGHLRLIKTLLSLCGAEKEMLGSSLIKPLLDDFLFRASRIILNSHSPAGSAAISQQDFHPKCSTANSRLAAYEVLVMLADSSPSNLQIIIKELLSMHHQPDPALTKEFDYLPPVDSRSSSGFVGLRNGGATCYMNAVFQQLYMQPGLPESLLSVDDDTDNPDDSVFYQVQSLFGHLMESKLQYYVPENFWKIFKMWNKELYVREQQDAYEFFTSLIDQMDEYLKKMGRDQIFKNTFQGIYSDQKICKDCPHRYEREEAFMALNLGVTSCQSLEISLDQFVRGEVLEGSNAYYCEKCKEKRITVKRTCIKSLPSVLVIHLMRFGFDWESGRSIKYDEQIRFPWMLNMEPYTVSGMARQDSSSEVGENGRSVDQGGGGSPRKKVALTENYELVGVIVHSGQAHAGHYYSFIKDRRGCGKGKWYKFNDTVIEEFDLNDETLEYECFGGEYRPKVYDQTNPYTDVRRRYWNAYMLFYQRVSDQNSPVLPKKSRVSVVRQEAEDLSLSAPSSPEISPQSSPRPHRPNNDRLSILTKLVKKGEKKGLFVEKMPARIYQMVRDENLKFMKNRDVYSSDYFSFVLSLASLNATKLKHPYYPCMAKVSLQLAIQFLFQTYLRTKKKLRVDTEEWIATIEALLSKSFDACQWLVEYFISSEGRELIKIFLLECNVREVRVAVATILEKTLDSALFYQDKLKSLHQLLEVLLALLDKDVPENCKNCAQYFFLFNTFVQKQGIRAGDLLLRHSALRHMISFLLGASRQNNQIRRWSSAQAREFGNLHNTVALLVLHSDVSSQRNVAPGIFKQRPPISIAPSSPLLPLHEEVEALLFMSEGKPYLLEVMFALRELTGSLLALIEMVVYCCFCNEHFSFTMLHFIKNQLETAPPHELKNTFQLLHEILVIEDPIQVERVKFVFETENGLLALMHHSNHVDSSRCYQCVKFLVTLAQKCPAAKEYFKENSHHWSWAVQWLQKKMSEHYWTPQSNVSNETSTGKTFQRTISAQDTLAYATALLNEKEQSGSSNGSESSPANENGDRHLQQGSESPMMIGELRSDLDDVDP

CNC(=O)Cn1cc(NC(=O)CCl)cn1
inactive: [1] -0.0937 | [2] -0.0499 | [3] -0.146 | [4] -0.172 | [5] -0.486
